Assay outcomes deposited in PubChem BioAssay by several laboratories.
CYP2C9 activ – human CYP2C9 activators, primary screen, biochemical, luminescence. Cytochrome P450 2C9 (Homo sapiens), P11712. recombinant CYP2C9, luciferin-H conversion; stronger effect = higher value; factor 1 = untreated enzyme, 0 = blocked. activation factor at 5 µM. actives 1.4% (n = 96,000);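 active = activation factor of 2 or more for CYP2C9 at a 5 µM dose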;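 also: 0 = sulfaphenazole-blocked wells and 1 = vehicle-only wells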
CYP2C19 act – human CYP2C19 activators, primary screen, biochemical, luminescence; Cytochrome P450 2C19 (Homo sapiens), P33261; recombinant CYP2C19, luciferin-H EGE luminescence; stronger effect = higher value; 0 = fully inhibited enzyme, 1 = untreated enzyme; activation factor at 5 µM; 96,000 tested, under 10 active; AID 1025, 2008;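 active = activation factor of at least 2 at 5 µM in the primary screen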;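 also: 0 = wells with 2.5 mM tranylcypromine and 1 = vehicle-only wells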
Pyk2 oligo antag – antagonists of Pyk2 self-association, primary screen, Q293 cells, FERM NanoBiT luminescence, HTS; Protein-tyrosine kinase 2-beta (Homo sapiens), Q14289; stronger effect = lower value; z-score (the deposit names both 25 µM and 10 µM); actives 0.83% (n = 99,000); AID 1347419, 2020;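 active = Z-score of -3 or lower, scaled per plate to the spread of control and sample wells; inactive = z-score above -3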;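 also: negative z-score means lost luminescence so less FERM oligomerization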
CYP2C9 inhib – blockers of cytochrome P450 2C9 activity – biochemical, luminescence, ADME assay, primary screen | P11712 | CYP2C9 Supersomes, luciferin-H conversion | inhibition, % at 5 µM | actives 20% (n = 96,000) | AID 777, 2007;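 active = blocking of liver enzyme CYP2C9 beyond about 50% at 5 µM, limit read from the data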
Cav32 inh – Cav3.2 calcium influx blockers – cell-based, Fluo-4 calcium fluorescence, FDSS, MLSMR library, primary screen; actives 4% (n = 100,000); Voltage-dependent T-type calcium channel subunit alpha-1H (Homo sapiens), O95180; B-score at 10 µM; Cav3.2-expressing cells; stronger effect = lower value;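 active = single-dose well whose peak fluorescence ratio is a statistical outlier from its plate by either plate-standardised score or position-corrected B-score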
CYP2C19 inh – blockers of cytochrome P450 2C19 activity – biochemical, luminescence, ADME assay, primary screen; actives 21% (n = 96,000); P33261; inhibition, % at 5 µM; CYP2C19 Supersomes, luciferin-H EGE luminescence, 30 min;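 active = CYP2C19 inhibition above a set limit at 5 µM in the primary screen, cut at about 50% in these data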;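 also: plate controls were negative control wells for no effect and 2.5 mM tranylcypromine positive control for full effect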
* = called active by the depositor; . = not tested or not shown. Sampled rows, rich in hits. Any-hit rate of the full collection: about 27%.

SMILES	CYP2C9 activ	CYP2C19 act	Pyk2 oligo antag	CYP2C9 inhib	Cav32 inh	CYP2C19 inh
CC(C)n1cc(-c2ccc(Cl)cc2)cc(C#N)c1=O	0.8	1	-0.51	19.6	0.0383	1.0
Cc1cc2ncn(C(=O)c3c(-c4ccccc4Cl)noc3C)c2cc1C	0.6	0.6	0.13	44.1	-1.32	37.6
NC(=O)c1sc2cc(C(F)(F)F)cnc2c1-c1cccs1	0.8	0.8	-0.91	24.0	.	19.9
O=c1c2c(nc3c(-c4ccccc4)c[nH]n13)CCCC2	0.6	0.8	-0.74	37.2	0.811	15.0
O=C(Nc1ccc(Cl)cc1)NC1CCCc2ccccc21 (configuration not stated)	0.9	0.7	-1.26	10.1	.	32.3
COc1ccc(C2CC(=O)N3CN(c4ccc(C)c(Cl)c4)CSC3=C2C#N)cc1OC (configuration not stated)	0	0.8	.	95.8*	0.556	20.6
Cc1ccc(S(=O)(=O)N(C)c2ccc(OCC(=O)NCc3ccco3)cc2)cc1	0.1	0.8	-0.12	92.6*	-1.26	15.6
COc1ccc(NC(=O)C2CC(=O)OC23CCOC(C)(C)C3)cc1 (configuration not stated)	0.8	0.4	0	15.2	0.568	57.4*
CCn1c(Cc2cccs2)nnc1SCC(=O)Nc1ccc(OC)c(OC)c1	1.2	1.2	0.59	-24.9	0.269	-23.4
CCCCOc1ccccc1C1C(C(=O)OC)=C(C)N(C)C(C)=C1C(=O)OC	.	.	-2.15	.	-3.49	.
Cc1nnc(NC(=O)c2sc3ccccc3c2Cl)s1	0.4	0.8	0.19	55.3*	1.21	18.8
COc1ccc(CCNC(=O)CCS(=O)(=O)c2cccc3nsnc23)cc1OC	0.6	1	1.04	35.8	2.18	-1.4
CCCCC1(C)Nc2ccccc2-c2nc3ccccc3n21 (configuration not stated)	0.4	0.2	0.05	57.0*	-4.9*	80.9*
O=C(CN1CCN(c2ccccn2)CC1)NC1CCCC1	0.8	0.9	-0.26	21.0	0.0576	6.0
COc1ccc(C(=O)/C=C/c2ccccc2OC)c(OC(=O)c2ccc([N+](=O)[O-])cc2)c1	.	.	-3.3*	.	-1.66	.
CCOc1ccc(CCNC(=O)Cn2c(=O)oc3ccccc32)cc1OCC	0.4	0.2	0.24	61.8*	0.465	84.1*
COC(=O)c1ccccc1NC(=O)CN(CCc1ccccc1)S(C)(=O)=O	0.9	0.5	0.03	7.3	-0.844	52.5*
Cc1cccc(C2CC(c3ccc(Br)cc3)Nc3nc(N)nn32)c1 (configuration not stated)	0.5	0.2	.	48.1	-0.258	77.0*
CCOC(=O)c1c(C=O)c(C)n(Cc2ccccc2)c1C	0.3	0.5	-1.94	69.9*	-1.16	48.8
Cc1ccc(NC(=O)c2cccc(Cl)c2)nc1	1.1	0.8	-0.63	-6.3	0.382	18.2
CC(C)(C)c1ccc(S(=O)(=O)N2CCC(c3nc4ccc(Cl)cc4[nH]3)CC2)cc1	.	.	-1.8	.	-4.59*	.
O=C(Nc1cccc(F)c1)Nc1ccccn1	0.8	0.8	-0.57	22.1	0.285	21.3
O=C(CCN1CCc2ccccc2C1)Nc1ccccc1	0.4	0.1	0.6	60.5*	0.445	91.4*
CC(C)C(OC(=O)c1ccco1)C(=O)NC1CCCCC1 (configuration not stated)	0.6	0.2	-0.5	38.8	.	79.5*
O=C(Nc1nccs1)Oc1ccccc1	0.8	0.9	-1.3	25.0	0.429	8.8
SMILES	CYP2C9 activ	CYP2C19 act	Pyk2 oligo antag	CYP2C9 inhib	Cav32 inh	CYP2C19 inh
COC(=O)c1ccccc1NC(=O)CN(c1cc(OC)ccc1OC)S(C)(=O)=O	0	0.1	-0.06	97.7*	-0.165	90.7*
COc1cccc(NC(=O)Cn2c(=O)n(CC3CCCO3)c(=O)c3ccccc32)c1 (configuration not stated)	0.6	0.4	-2.35	41.4	1.66	62.6*
CCc1[nH]nc2c1C(C(C)C)C(C#N)=C(N)O2 (configuration not stated)	0.7	0.3	-0.87	32.1	0.216	74.9*
CCOC(=O)/C(=C/c1c2ccccc2cc2ccccc12)NC(=O)c1ccccc1	0.7	0.9	-0.51	27.9	-0.451	5.5
O=C1c2ccccc2C(=O)N1c1ccc(S(=O)(=O)N2CCN(c3ccccc3)CC2)cc1	0.9	0.9	1.55	14.6	0.878	5.9
COC(=O)c1[nH]c2ccc(C)cc2c1NC(=O)CN1CCN(c2ccccc2)CC1	0.2	0.1	-1.46	75.4*	-3.89	89.6*
Cc1cc(C)c(S(=O)(=O)c2c(C)cccc2C)c(Cl)n1	0.6	0.3	0.35	42.7	0.688	74.7*
Cc1ccc(S(=O)(=O)N2Cc3ccccc3CC2C(=O)Nn2cnnc2)cc1 (configuration not stated)	0.6	0.5	-0.91	35.1	0.816	54.9*
COc1ccc(S(=O)(=O)Nc2nc(C(F)(F)F)cs2)cc1	0	0.6	-1.31	98.0*	-0.526	35.3
Cc1ccc(-c2nc(-c3ccccn3)no2)cc1	0.4	0.1	-0.75	58.0*	-0.711	87.4*
Cc1ccccc1NC(=O)CNc1ccccc1C(=O)NCc1ccco1	0.8	0.3	-0.47	24.4	-1.12	68.1*
COc1ccc(-n2c(C)nc(=O)c(-c3ccccc3)c2C)cc1	.	.	0.49	.	-0.0178	.
COc1ccc(/C=N/NS(=O)(=O)c2ccccc2)cc1OS(=O)(=O)c1ccccc1	0.1	0.7	0.64	93.5*	-4.01	33.4
O=C1C2C3C=CC(C4CC34)C2C(=O)N1/N=C/c1ccc(-c2ccc(F)cc2[N+](=O)[O-])o1 (configuration not stated)	1	1	-0.77	-2.7	1.13	2.0
CCC(C)NC(=O)c1cnn2c1NC(c1ccc3c(c1)OCO3)CC2C(F)(F)F (configuration not stated)	1	1	-0.96	1.7	1.45	-0.8
O=c1c2c(n3nnnc3n1Cc1ccccc1)-c1ccccc1CC21CCCC1	0.3	0.7	0.34	72.3*	-0.844	34.5
COc1ccc(Cl)cc1NC(=O)CSc1nnc(CN2CCOCC2)n1-c1ccc(Cl)cc1	1	1	0.55	-4.1	-1.92	1.5
COc1ccc(C(=O)n2nc(C)cc2C)cc1Br	0.9	0.3	-0.15	8.1	-2.56	70.3*
CCOC(=O)c1ccc(NC(=O)C2(c3ccccc3)CCOCC2)cc1	.	.	-1.31	.	-1.96	.
Cc1noc(C)c1S(=O)(=O)N1CCC(C(=O)N2CCC(N3CCCCC3)CC2)CC1	1	0.8	.	3.3	.	17.9
